Assay outcomes as filed in PubChem BioAssay.
HT1080 IDH1KD tx = qHTS for induction of synthetic lethality in tumor cells producing 2HG: qHTS for the HT-1080-IDH1KD cell line; HT-1080 IDH1 knockdown viability, ATP luminescence, 48 h; Potency, µM (series often up to 46.1 µM), without a hit: at the top dose activity, negative = toxicity, actives largely listed as cytotoxic; hit rate 2% among 360,000; AID 686971, 2013;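 also: potency is read from the fitted curve at half-maximal effect; 0% = DMSO wells and -100% = cell-free medium wells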
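Assay cells: HT-1080 with IDH1 knockdown, 750 per well, RPMI/5% FBS. Exposure: 48 h at 37 °C following 2 h pre-incubation. Read: CellTiter-Glo luminescence; fitted concentration-response, curve class assigned.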
HT1080NT lethal = qHTS for induction of synthetic lethality in tumor cells producing 2HG: qHTS for the HT-1080-NT fibrosarcoma cell line. HT-1080-NT fibrosarcoma viability, CellTiter-Glo ATP luminescence, 48 h. hit rate 1.6% among 360,000. Potency, µM (top dose mostly 46.1 µM), inactives show top-dose activity, negative = less viability, most hits filed as cytotoxic;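 also: NT is the 2HG producing partner of a matched IDH1 knockdown line; potency is read from the fitted curve at half-maximal effect; 0% = DMSO-treated cells and -100% = media-only wells without cells; nearly all actives have a fitted effect of over 55% in size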
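Fibrosarcoma NT cells, 750 per well in 5% FBS RPMI, were exposed to compound for 48 hours. Viability: CellTiter-Glo luminescence.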
KB-V1 MDR tox = qHTS assay for MDR1-selective chemotherapeutics: Primary screen using the drug-selected MDR subline cells KB-V1 | KB-V1 MDR cells viability, CellTiter-Glo, 72 h | Potency, µM (highest dose often 46.1 µM), actives largely listed as cytotoxic | hit rate 3.4% among 400,000 | AID 1347076, 2019; also: potency is read from the fitted curve at half-maximal effect; nearly all actives have a fitted effect of over 60% in size
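Drug-selected KB-V1 cells, grown in DMEM lacking phenol red with 10% FBS, receive compound titrations; after three days at 37 degrees C, surviving cell ATP is quantified by CellTiter-Glo luminescence and responses normalized and curve-fitted.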
IL1B secr inh = qHTS for Inhibitors of Inflammasome Signaling: IL-1-beta AlphaLISA Primary Screen. activity change, % at 57.5 µM. hit rate 4.7% among 360,000. THP-1 LPS/ATP IL-1B secretion, AlphaLISA, 16 h; hits give low values; in the data active = activity change below about -50%; inconclusive = mostly about -30% to -49%
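Secreted IL-1B measured by AlphaLISA bead assay after 16 h compound exposure of THP-1 cells; compounds (final up to 57.5 uM) added 1 h before LPS (250 ng/mL) and ATP (1.25 mM) stimulation; lower signal means less secretion.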
KB-3-1 cytotox = qHTS assay for MDR1-selective chemotherapeutics: Primary screen using the parental adenocarcinoma cell KB-3-1. KB-3-1 viability, CellTiter-Glo ATP luminescence, 72 h. Potency, µM (top dose mostly 46.1 µM), most hits filed as cytotoxic. hit rate 1.4% among 400,000; also: potency is read from the fitted curve at half-maximal effect; nearly all actives have a fitted effect of over 60% in size
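KB-3-1 cells, DMEM (no phenol red) + 10% FBS; compound by pin transfer, 72 h, 37 °C. Readout: CellTiter-Glo luminescence after 10 min. Data normalized, curve-fitted.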
Starred values were filed as active, the others as inactive; ! = a repeat was not active; [ ] = remark or other dose. Rows were chosen to be rich in hits. Some 8.8% of all compounds tested hit in one or more screens of this group. Unless noted, calls follow the shape of the dose curve; as a rule, active = well fitted curve in the direction sought with a large enough effect; inconclusive = small, poorly fitted or top-dose-only effect, or another doubt; inactive = no such curve, though single readings can be large; an effect the other way counts as inactive or inconclusive. Unless noted, % is scaled to controls: 0 for no effect and ±100 for the full control effect.

COc1ccc(C(CNC(=O)c2ccc(-c3ccccc3Cl)o2)N2CCOCC2)cc1 (configuration not stated) was read as HT1080 IDH1KD tx -0.3%, HT1080NT lethal 0.6%, KB-V1 MDR tox inconclusive, IL1B secr inh -76.3* and KB-3-1 cytotox inactive.
CCCCn1c(N)c(N(CCC(C)C)C(=O)COC(=O)c2sccc2C)c(=O)[nH]c1=O was read as HT1080 IDH1KD tx -2.7%, HT1080NT lethal -3.7%, KB-V1 MDR tox inactive, IL1B secr inh -22.0 and KB-3-1 cytotox inactive.
Screening c1ccc(CSc2ncn(-c3ccccc3)n2)cc1 returned HT1080 IDH1KD tx -1.8%, HT1080NT lethal 2.9%, KB-V1 MDR tox inactive, IL1B secr inh -28.5 and KB-3-1 cytotox inactive.
CCN(c1ccccc1)S(=O)(=O)c1ccc(F)c(C(=O)Nc2ccc(C)cc2)c1 was read as KB-V1 MDR tox inactive and KB-3-1 cytotox inactive.
`COc1ccc(C)cc1NC(=O)c1ccccc1NS(=O)(=O)c1ccc(Cl)s1` gave HT1080 IDH1KD tx 16.4µM*, HT1080NT lethal inconclusive, KB-V1 MDR tox 3.26µM*, IL1B secr inh inconclusive and KB-3-1 cytotox 5.17µM*.
`O=C(/C(=C/O)N=Nc1cccc(C(F)(F)F)c1)c1ccccc1` gave HT1080 IDH1KD tx -22.8%, HT1080NT lethal inconclusive, KB-V1 MDR tox inactive, IL1B secr inh -95.0* and KB-3-1 cytotox inactive.
For NS(=O)(=O)c1cccc(NC(=O)COC(=O)/C(=C/c2cccs2)c2cccs2)c1 the results were HT1080 IDH1KD tx 2.3%, HT1080NT lethal -0.8%, KB-V1 MDR tox inactive, IL1B secr inh -93.2* and KB-3-1 cytotox inactive.
O=C(CNc1ccccc1OC(F)F)N1CCc2ccccc21 was read as HT1080 IDH1KD tx 3.4%, HT1080NT lethal 0.9%, KB-V1 MDR tox inactive, IL1B secr inh 6.8 and KB-3-1 cytotox inactive.
For COc1ccc(NC(=O)c2nnn(Cc3cccc(F)c3)c2N)c(OC)c1 the results were HT1080 IDH1KD tx inconclusive, HT1080NT lethal inconclusive, KB-V1 MDR tox inactive, IL1B secr inh 23.7 and KB-3-1 cytotox 6.51µM*.
COc1cc(-c2ccc3ncnc(NCC4CCCO4)c3c2)cc(OC)c1OC (configuration not stated) was read as KB-V1 MDR tox inactive and KB-3-1 cytotox inactive.
O=S(=O)(C/C(=C/CO)S(=O)(=O)c1ccccc1)c1ccccc1 was read as HT1080 IDH1KD tx 2µM*, HT1080NT lethal 7.08µM*, KB-V1 MDR tox inconclusive, IL1B secr inh -105.6* and KB-3-1 cytotox inconclusive.
For Cc1oc(-c2cccc3ccccc23)nc1CN1CCN(c2ncnc3ccccc23)CC1 the results were HT1080 IDH1KD tx inconclusive, HT1080NT lethal inconclusive, KB-V1 MDR tox inconclusive, IL1B secr inh 0.0 and KB-3-1 cytotox inconclusive.
NS(=O)(=O)c1cccc(NC(=O)CC2(CC(=O)O)CCCC2)c1 was read as HT1080 IDH1KD tx 4.0%, HT1080NT lethal 14.3%, KB-V1 MDR tox inactive, IL1B secr inh 18.7 and KB-3-1 cytotox inactive.
For Cc1cccc2sc(N(CCCN(C)C)C(=O)c3ccc(S(=O)(=O)N4CCc5ccccc5C4)cc3)nc12 the results were HT1080 IDH1KD tx inconclusive, HT1080NT lethal inconclusive, KB-V1 MDR tox inactive, IL1B secr inh inconclusive and KB-3-1 cytotox inconclusive.
COc1ccc(C(=O)C2CCCN(C(=O)c3cccnc3SC)C2)c(C)c1 (configuration not stated) was read as HT1080 IDH1KD tx -22.2%, HT1080NT lethal -10.3%, KB-V1 MDR tox inactive, IL1B secr inh -70.0* and KB-3-1 cytotox inactive.
For COc1cc(/C=C(/C#N)c2ccc(F)cc2)ccc1Oc1ccc([N+](=O)[O-])cn1 the results were HT1080 IDH1KD tx inconclusive, HT1080NT lethal 1.2%, KB-V1 MDR tox 2.31µM*, IL1B secr inh -54.5* and KB-3-1 cytotox inconclusive.
`Cc1ccc(C2=NC(C)(C)N=C2SCC(=O)Nc2ccc(Cl)cc2)cc1` gave HT1080 IDH1KD tx inconclusive, HT1080NT lethal inconclusive, KB-V1 MDR tox inconclusive, IL1B secr inh -106.4* and KB-3-1 cytotox inactive.
`COC(=O)[C@H]1C[C@H](OC(=O)NCc2ccc(OC)c(OC)c2)[C@@]2(O)CN(S(=O)(=O)c3ccc(C)cc3)CC2[C@H]1C(=O)OC` (some centres not stated) gave HT1080 IDH1KD tx 5.5%, HT1080NT lethal 1.9%, KB-V1 MDR tox inactive, IL1B secr inh -5.5 and KB-3-1 cytotox inactive.
For COc1ccccc1/C=C1\Oc2cc(OC(=O)N3CCOCC3)ccc2C1=O the results were HT1080 IDH1KD tx -0.2%, HT1080NT lethal -5.3%, KB-V1 MDR tox inactive, IL1B secr inh -9.3 and KB-3-1 cytotox inactive.
CCOC(=O)c1c(C)oc2c1c(C(c1cccnc1)N1CCOCC1)c(O)c1ccccc12 (configuration not stated) was read as HT1080 IDH1KD tx inconclusive, HT1080NT lethal inconclusive, KB-V1 MDR tox inconclusive, IL1B secr inh -109.6* and KB-3-1 cytotox inconclusive.
`CCCn1c(=O)c(C(=O)Nc2ccccc2)c(O)c2ccccc21` gave HT1080 IDH1KD tx 3.5%[9.24 µM], HT1080NT lethal 7.1%, KB-V1 MDR tox 23.1µM*, IL1B secr inh 16.8 and KB-3-1 cytotox inconclusive.
For O=C1C=CCC(/C=C/c2ccccc2)O1 (configuration not stated) the results were HT1080 IDH1KD tx inconclusive, HT1080NT lethal inconclusive, KB-V1 MDR tox inconclusive, IL1B secr inh -102.7* and KB-3-1 cytotox inconclusive.
Screening O=C(Nc1ccccc1C(=O)OCc1cc(=O)n2nc(C3CC3)sc2n1)c1cccc(F)c1 returned KB-V1 MDR tox inconclusive and KB-3-1 cytotox inactive.
Screening Cc1ccc(S(=O)(=O)N2CCN(c3nc(-n4c(=O)[nH]c5ccccc54)nc4ccccc34)CC2)cc1 returned HT1080 IDH1KD tx -6.4% and HT1080NT lethal -7.5%.
Screening Cc1nn(-c2ccccc2)c(OC(=O)c2cccc(Br)c2)c1S(=O)(=O)c1ccccc1 returned KB-V1 MDR tox inactive and KB-3-1 cytotox inactive.
COc1ccc(OC)c(S(=O)(=O)Nc2cc(OC)c(Cl)cc2OC)c1 was read as HT1080 IDH1KD tx -26.3%, HT1080NT lethal -25.6%, KB-V1 MDR tox inactive, IL1B secr inh -4.5 and KB-3-1 cytotox inactive.
`CC1(C)Cc2ccccc2C(N/N=C/c2ccc(Cl)cc2)=N1` gave HT1080 IDH1KD tx 3.1%, HT1080NT lethal 12.2%, KB-V1 MDR tox 14.6µM*, IL1B secr inh -5.9 and KB-3-1 cytotox inconclusive.
Screening COc1ccc(C2CC(=O)c3cnn(-c4nc(C)cc(C)n4)c3C2)cc1OC (configuration not stated) returned HT1080 IDH1KD tx 7.4%, HT1080NT lethal 26.8%, KB-V1 MDR tox inactive, IL1B secr inh 14.8 and KB-3-1 cytotox inactive.
`CC(C)C(=O)N1CCN(c2ccc(NC(=O)c3ccc4c(c3)OCCO4)cc2Cl)CC1` gave HT1080 IDH1KD tx inconclusive, HT1080NT lethal inconclusive, KB-V1 MDR tox 2.91µM*, IL1B secr inh -97.0* and KB-3-1 cytotox inconclusive.
